Data on five compounds can be found in PubChem BioAssay.

The subject of assay [1] is Wnt5a (protein binding on small-molecule microarray). The assay is described as follows: small molecules binding Wnt5a protein – biophysical, small-molecule microarray, 635/667 nm fluorescence, primary screen (AID 1142).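 Further: fluorescence read at 667 nm with signal to noise per printed feature.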 Particulars: 635 nm fluorescence, higher = more signal.
Assay [2] in a line: ATP-based viability of Huh7 replicon cells – cell-based, CellTiter-Glo luminescence, basal, 48 h, cytotoxicity control for HCV replication inhibitor project, primary screen (AID 1143).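 Further: Huh7 hepatoma cells carrying a hepatitis C replication reporter with no stimulus; test concentration not given here.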 Particulars: higher = more signal, called active from +8 up or from −8 down. On the technique in general: In antiviral work, replicon cells carry a viral genome segment that copies itself.
The nature of assay [3]: Pseudomonas biofilm growth suppression – PAO1 strain, BacTiter-Glo luminescence, LB-PBS, primary screen (AID 1144). Particulars: P. aeruginosa PAO1 biofilm, 12 h, higher = more signal.
Assay [4] can be described thus: basal CRE-LacZ reporter activity in PC12 – cell-based, unstimulated, primary screen (AID 1145). Particulars: no forskolin, luminescence, 4.5 h, higher = more signal, called active from +8 up or from −8 down.
Assay [5] can be described thus: forskolin-driven CRE-LacZ activity in PC12 – cell-based, CRE-LacZ reporter, forskolin-stimulated, primary screen (AID 1146).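 Further: PC12 cells with 6xCRE LacZ reporter stimulated by forskolin 10 µM; beta-galactosidase reporter signal reflecting CREB driven transcription.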 Particulars: luminescence, 4.5 h, higher = more signal, called active from +8 up or from −8 down.
Assay [6] has as its target Streptavidin (Streptomyces avidinii) (UniProt P22629). As to the kind of experiment: compounds binding control protein streptavidin – biophysical, small-molecule microarray, 635/667 nm fluorescence, artefact control for SMM compound annotation, primary screen (AID 1147).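 Further: signal reflects streptavidin binding to arrayed compounds as a control protein.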 The settings on record: higher = more signal.
A short description of assay [7]: probe aInhba binding on compound microarray – biochemical, small-molecule microarray, 635/667 nm fluorescence, primary screen (AID 1148).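 Further: score merges 667nm spot fluorescence with signal-to-noise for antibody binding to printed compounds.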 Particulars: higher = more signal.
Assay [8] deals with Torsin-1A (Homo sapiens) (UniProt O14656). The assay is described as follows: TOR1A wild-type binding on microarray – cell lysate, small-molecule microarray, lysate, 635/667 nm, primary screen (AID 1149). Particulars: COS7 hTOR1A-WT lysate, 635 nm fluorescence, higher = more signal.
Assay [9] shares this target. As to the kind of experiment: torsin A mutant lysate binding on microarrays – cell lysate, small-molecule microarray, COS7 lysate, 635/667 nm fluorescence, primary screen (AID 1150).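 Further: score pools 667 nm emission and signal to noise measuring lysate protein binding.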 Particulars: COS7 hTOR1A mutant lysate, 635 nm fluorescence, higher = more signal.
Assay [10] deals with Sonic hedgehog protein (Shh). The assay is described as follows: Sonic hedgehog microarray binding compounds – biochemical, small-molecule microarray, 635/667 nm fluorescence, primary screen (AID 1151).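 Further: Shh protein binding to compounds spotted on small-molecule microarray slides; score combines spot fluorescence intensity with signal-to-noise across triplicate slides.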 The settings on record: 635 nm fluorescence, higher = more signal.
Assay [11] is described as follows: optical density shifts of acrAB sulA E. coli – strain DRC41, OD650, 48 h, E. coli filamentation inducer project, primary screen (AID 1152).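 Further: E. coli MC1000 strain DRC41 lacking acrAB efflux pump and sulA.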 Particulars: higher = more signal, called active from +8 up or from −8 down.
Assay [12] in a line: probe aLefty1 binding on compound microarray – biochemical, small-molecule microarray, 635/667 nm fluorescence, primary screen (AID 1153).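 Further: score merges spot fluorescence with signal-to-noise ratio from the scanned slide images.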 Particulars: higher = more signal.
Assay [13] can be described thus: plasmodial surface anion channel blockers, osmotic lysis – cell-based, P. falciparum Indochina, OD700, 1 h, primary screen (AID 1154). Particulars: P. falciparum Indochina infected RBC osmotic lysis, higher = more signal, called active from +8 up or from −8 down.
The nature of assay [14]: plasmodial surface anion channel blockers, osmotic lysis – cell-based, P. falciparum Indochina, OD700, 2 h, primary screen (AID 1155).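 Further: lysis reports solute entry through the parasite surface anion channel PSAC.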 Particulars: P. falciparum Indochina infected erythrocytes, higher = more signal, called active from +8 up or from −8 down.
Assay [15] is described as follows: changes in parasitized red cell lysis, either direction – P. falciparum Indochina, OD700, 3 h, PSAC antagonist project, primary screen (AID 1156). Particulars: P. falciparum-infected erythrocytes, osmotic lysis, higher = more signal, called active from +8 up or from −8 down.
Assay [16] in a line: plasmodial surface anion channel blockers, osmotic lysis – cell-based, P. falciparum Indochina, OD700, 18 h, primary screen (AID 1157). Particulars: P. falciparum Indochina infected erythrocytes, osmotic lysis OD700, 18 h; higher = more signal, called active from +8 up or from −8 down.
Assay [17] in a line: S6 kinase pathway phospho-S6 level changes – cell-based, A549, cytoblot, luminescence, serum-stimulated, primary screen (AID 1158).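 Further: serum-stimulated A549 lung adenocarcinoma cells; signal is phosphorylated S6 detected by cytoblot immunostaining with HRP secondary.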 The settings on record: 5 h, higher = more signal.
The target of assay [18] is NADPH oxidase 2 (Homo sapiens) (UniProt P04839). The assay is described as follows: compounds shifting NOX2 Amplex Red fluorescence – cell-based, HEK293-NOX2, PMA-stimulated, NOX inhibitor project, primary screen (AID 1159). Further: test concentration not given here. Particulars: 45 min, higher = more signal, called active from +8 up or from −8 down.
The target of assay [19] is NADPH oxidase 4 (Homo sapiens) (UniProt Q9NPH5). The assay is described as follows: compounds shifting NOX4 Amplex Red fluorescence – cell-based, HEK293-NOX4, tetracycline-induced, NOX inhibitor project, primary screen (AID 1160). The settings on record: HEK293-NOX4, Amplex Red H2O2 fluorescence, 45 min; higher = more signal, called active from +8 up or from −8 down.
For assay [20], the target named is NADPH oxidase 5 (Homo sapiens) (UniProt Q96PH1). The assay is described as follows: compounds shifting NOX5 Amplex Red fluorescence – cell-based, HEK293-NOX5, NOX inhibitor project, primary screen (AID 1161). Particulars: HEK293-NOX5, ionomycin, 45 min, higher = more signal.

Calls of active or inactive are those of the source. Unless noted, how the calls were made is not given here.

NADPH oxidase 2 (Homo sapiens), sequence (P04839 whole entry, looked up): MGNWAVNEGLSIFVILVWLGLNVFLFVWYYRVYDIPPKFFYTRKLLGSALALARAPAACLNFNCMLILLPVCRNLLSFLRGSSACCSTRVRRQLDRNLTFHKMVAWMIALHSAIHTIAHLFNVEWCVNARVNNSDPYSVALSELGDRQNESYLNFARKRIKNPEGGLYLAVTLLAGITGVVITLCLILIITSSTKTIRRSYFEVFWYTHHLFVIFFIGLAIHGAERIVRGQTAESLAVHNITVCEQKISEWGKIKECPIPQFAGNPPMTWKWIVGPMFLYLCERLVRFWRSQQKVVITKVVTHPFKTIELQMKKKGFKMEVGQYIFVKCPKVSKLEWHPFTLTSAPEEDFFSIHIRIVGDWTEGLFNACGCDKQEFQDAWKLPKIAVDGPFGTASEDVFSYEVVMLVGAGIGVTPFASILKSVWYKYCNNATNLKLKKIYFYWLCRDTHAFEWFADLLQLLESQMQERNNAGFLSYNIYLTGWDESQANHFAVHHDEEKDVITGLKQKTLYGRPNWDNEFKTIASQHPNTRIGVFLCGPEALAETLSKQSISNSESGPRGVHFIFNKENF
NADPH oxidase 5 (Homo sapiens), sequence (Q96PH1 whole entry, looked up): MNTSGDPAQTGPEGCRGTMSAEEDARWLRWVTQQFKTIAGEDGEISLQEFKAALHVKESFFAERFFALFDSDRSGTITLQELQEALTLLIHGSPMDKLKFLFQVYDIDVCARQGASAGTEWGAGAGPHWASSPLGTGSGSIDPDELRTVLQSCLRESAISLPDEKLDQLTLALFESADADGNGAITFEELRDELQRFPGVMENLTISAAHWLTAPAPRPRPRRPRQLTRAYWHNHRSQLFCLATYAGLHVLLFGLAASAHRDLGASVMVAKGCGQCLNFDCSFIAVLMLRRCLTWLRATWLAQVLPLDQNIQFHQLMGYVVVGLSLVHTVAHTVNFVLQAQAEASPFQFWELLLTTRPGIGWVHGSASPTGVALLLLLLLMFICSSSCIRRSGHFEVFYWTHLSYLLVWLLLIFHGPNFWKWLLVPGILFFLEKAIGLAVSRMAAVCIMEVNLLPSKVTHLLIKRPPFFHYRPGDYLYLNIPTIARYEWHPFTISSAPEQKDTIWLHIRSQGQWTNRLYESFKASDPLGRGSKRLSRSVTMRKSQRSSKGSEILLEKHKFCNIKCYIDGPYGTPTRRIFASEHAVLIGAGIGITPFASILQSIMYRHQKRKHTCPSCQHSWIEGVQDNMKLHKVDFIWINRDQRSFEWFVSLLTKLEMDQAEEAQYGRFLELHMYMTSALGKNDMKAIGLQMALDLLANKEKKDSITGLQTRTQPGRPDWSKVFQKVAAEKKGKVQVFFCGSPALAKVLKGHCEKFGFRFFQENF
Streptavidin (Streptomyces avidinii), sequence (P22629 whole entry, looked up): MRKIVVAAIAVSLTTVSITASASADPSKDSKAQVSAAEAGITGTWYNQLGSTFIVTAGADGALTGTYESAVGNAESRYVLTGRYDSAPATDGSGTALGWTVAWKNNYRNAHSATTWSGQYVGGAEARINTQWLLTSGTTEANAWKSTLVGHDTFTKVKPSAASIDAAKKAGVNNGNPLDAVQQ
Torsin-1A (Homo sapiens), sequence (O14656 whole entry, looked up): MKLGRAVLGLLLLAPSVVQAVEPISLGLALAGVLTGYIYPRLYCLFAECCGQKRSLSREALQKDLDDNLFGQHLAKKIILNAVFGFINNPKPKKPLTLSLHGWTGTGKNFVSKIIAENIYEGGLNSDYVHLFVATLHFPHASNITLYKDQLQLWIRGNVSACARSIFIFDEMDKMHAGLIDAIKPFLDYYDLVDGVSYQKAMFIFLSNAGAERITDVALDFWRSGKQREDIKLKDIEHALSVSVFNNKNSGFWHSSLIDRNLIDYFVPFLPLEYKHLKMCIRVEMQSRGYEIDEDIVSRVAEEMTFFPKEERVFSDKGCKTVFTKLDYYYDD
NADPH oxidase 4 (Homo sapiens), sequence (Q9NPH5 whole entry, looked up): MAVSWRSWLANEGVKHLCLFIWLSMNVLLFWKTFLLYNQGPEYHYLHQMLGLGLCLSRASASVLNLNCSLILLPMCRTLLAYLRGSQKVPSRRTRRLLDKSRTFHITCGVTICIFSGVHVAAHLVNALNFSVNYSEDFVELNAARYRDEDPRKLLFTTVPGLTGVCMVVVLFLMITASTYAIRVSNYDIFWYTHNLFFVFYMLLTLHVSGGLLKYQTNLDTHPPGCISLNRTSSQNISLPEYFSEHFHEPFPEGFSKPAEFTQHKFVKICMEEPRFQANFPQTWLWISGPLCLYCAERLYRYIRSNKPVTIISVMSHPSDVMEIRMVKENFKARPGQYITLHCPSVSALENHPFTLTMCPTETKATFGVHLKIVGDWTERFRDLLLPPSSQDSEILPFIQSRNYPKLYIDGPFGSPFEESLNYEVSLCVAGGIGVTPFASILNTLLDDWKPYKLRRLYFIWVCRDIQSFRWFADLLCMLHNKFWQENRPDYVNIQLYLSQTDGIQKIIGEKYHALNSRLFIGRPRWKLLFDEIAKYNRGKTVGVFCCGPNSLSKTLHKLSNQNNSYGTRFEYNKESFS

For the compound `CCCC[C@@H]1C[C@H]1[C@@H](NS(=O)(=O)c1cccc2cccnc12)c1ccc(-c2ccccc2)cc1`, the composite z-score in assay [1] is -0.0366; in [6], 0.731; in assay [7] it was 0.134; in the assay with Torsin-1A (Homo sapiens) [8], -0.199; in the assay with Torsin-1A (Homo sapiens) [9], -0.199; in assay [10], -1.66. The compound further had a composite z-score in [12] of 0.0217. For the same compound, the z-score is -0.325 (inactive) in assay [2]; -1.02 (inactive) in assay [3]; 0.204 (inactive) in assay [4]; 1.62 (inactive) in assay [5]; -1.29 (inactive) in assay [11]; 1.58 (inactive) in [13]. Further, the z-score in assay [14] is 0.985 (inactive); in assay [15] it was 0.336 (inactive); in assay [16], 0.764 (inactive); in [17], -0.464; in assay [18] it was 0.0564 (inactive); in assay [19], -1.29 (inactive). Besides, the z-score in assay [20] worked out at 1.21.
For the compound `CCCNC(=O)[C@@H]1c2ccccc2C(=O)N(c2ccc(C)cn2)[C@H]1c1ccc(CO)cc1`, the composite z-score in [1] was -0.108; in assay [6], -0.372; in assay [7] it was -0.108; in the assay with Torsin-1A (Homo sapiens) [8], -0.291; in the assay with Torsin-1A (Homo sapiens) [9], -0.397; in [10], -0.013. In [12], this compound had a composite z-score of -0.303. The z-score is 0.62 (inactive) in [2]; 0.242 (inactive) in [3]; -0.412 (inactive) in [4]; 0.538 (inactive) in assay [5]; -0.292 (inactive) in [11]; 1.97 (inactive) in assay [13]. Besides, the z-score in assay [14] is -0.0991 (inactive); in assay [15], 0.562 (inactive); in [16], 0.0336 (inactive); in assay [17], 0.214; in assay [18] it was 0.114 (inactive); in [19] it was 0.0822 (inactive). The z-score in assay [20] was -0.974.
Take `CCc1cc2c(nc1CC)CCN(CCC(C)=NOC[C@@H](O)COCc1ccco1)C2`: the composite z-score turned out to be 0.391 in assay [1]; 0.536 in assay [6]; 0.149 in [7]; 3.95 with Torsin-1A (Homo sapiens) [8]; 3.64 with Torsin-1A (Homo sapiens) [9]; 2.31 in assay [10]. In assay [12], this compound registered a composite z-score of 1.09. Moreover, the z-score in assay [2] was -0.112 (inactive); in [3], 0.132 (inactive); in [4], 2.16 (inactive); in [5], 0.785 (inactive); in assay [11], 0.538 (inactive); in assay [13], 2.3 (inactive). Moreover, the z-score is -0.0282 (inactive) in [14]; 0.0761 (inactive) in assay [15]; 0.147 (inactive) in assay [16]; -0.659 in assay [17]; -0.566 (inactive) in assay [18]; 0.162 (inactive) in assay [19]. Further, in assay [20], the z-score was 1.84.
For the compound `C=C(/C(=C/C[C@H](OC(C)=O)c1ccc(OCCO)cc1)c1cnc2ccccc2c1)C(C)C`, the composite z-score in assay [1] is 0.826; in [6], 0.868; in assay [7], -0.108; with Torsin-1A (Homo sapiens) [8], 0.55; with Torsin-1A (Homo sapiens) [9], 1; in assay [10], 2.21. This compound also registered a composite z-score in assay [12] of -0.314. Moreover, the z-score in assay [2] is -2.51 (inactive); in assay [3], -1.37 (inactive); in assay [4], 2.06 (inactive); in assay [5], -0.586 (inactive); in assay [11], 1.02 (inactive); in assay [13] it was 12.8 (active). Further, the z-score was 1.64 (inactive) in [14]; 1.56 (inactive) in assay [15]; 0.749 (inactive) in [16]; 0.268 in assay [17]; -2.21 (inactive) in assay [18]; -0.569 (inactive) in [19]. Moreover, the z-score in assay [20] is -1.8.
In the case of `CCCC=C(CCC)[C@@H](NC(=O)c1ccc(-c2ccccc2)cc1)c1ccc(C(=O)OC)cc1`, the composite z-score in assay [1] was -0.0745; in assay [6], 1.09; in assay [7] it was 0.0872; with Torsin-1A (Homo sapiens) [8], -0.162; in the assay with Torsin-1A (Homo sapiens) [9], 0.0735; in assay [10], -0.809. Besides, the composite z-score in [12] was found to be 0.547. Moreover, the z-score in assay [2] is -0.116 (inactive); in assay [3] it was 0.29 (inactive); in [4], 0.576 (inactive); in assay [5] it was 0.381 (inactive); in assay [11], -1.23 (inactive); in assay [13] it was 0.626 (inactive). In addition, the z-score in assay [14] is 0.453 (inactive); in [15] it was -0.104 (inactive); in assay [16], 0.987 (inactive); in assay [17] it was 0.692; in assay [18], -0.0895 (inactive); in assay [19], 1.13 (inactive). Moreover, in [20], the z-score was 1.81.
